Where a chain is given by its changes, count along the chain named.
Columns and labels:
Experiment in all cases: PBM; 200 nM protein, PBS
Conditions in all cases: dsDNA, one strand shown
HOXB4 [1] = molecular target: HOXB4 (Homo sapiens, UniProt P17483 148-234)
VENTX [2] = molecular target: T1, VENTX (Homo sapiens, UniProt O95231 78-163, R121Q)
T1 sequence: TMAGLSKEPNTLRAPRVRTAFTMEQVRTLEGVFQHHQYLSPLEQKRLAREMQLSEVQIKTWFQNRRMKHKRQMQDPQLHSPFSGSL

HOXA4 [3] = molecular target: HOXA4 (Homo sapiens, UniProt Q00056 201-287, W262R)
PRRX1 [4] = molecular target: PRRX1 (Homo sapiens, UniProt P54821 80-166, F113S)
VENTX [5] = molecular target: T2, VENTX (Homo sapiens, UniProt O95231 78-163, Y115F)
T2 sequence: T1 sequence with Y38F, Q44R

HOXB6 = HOXB6 (Homo sapiens, UniProt P17509 132-218, K202E)
HOXA2 = HOXA2 (Homo sapiens, UniProt O43364 129-215, R185T)
HOXA4 [6] = molecular target: HOXA4 (Homo sapiens, UniProt Q00056 201-287, R217L)
HOXB4 [7] = molecular target: HOXB4 (Homo sapiens, UniProt P17483 148-234, V174I)
MSX2 [8] = molecular target: MSX2 (Homo sapiens, UniProt P35548 130-214, R199I)
PAX4 [9] = molecular target: T3, PAX4 (Homo sapiens, UniProt O43316 9-242, R200Q)
T3 sequence: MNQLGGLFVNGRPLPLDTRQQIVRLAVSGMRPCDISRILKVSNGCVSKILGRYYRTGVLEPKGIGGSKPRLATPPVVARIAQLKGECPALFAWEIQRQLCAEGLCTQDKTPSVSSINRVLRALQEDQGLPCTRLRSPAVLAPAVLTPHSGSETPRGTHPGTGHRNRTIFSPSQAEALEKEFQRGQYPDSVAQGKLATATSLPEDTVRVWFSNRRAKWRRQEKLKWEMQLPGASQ

PAX4 [10] = molecular target: T4, PAX4 (Homo sapiens, UniProt O43316 9-242, F177V)
T4 sequence: T3 sequence with F169V, Q192R

HOXA4 [11] = molecular target: HOXA4 (Homo sapiens, UniProt Q00056 201-287)
MSX2 [12] = molecular target: MSX2 (Homo sapiens, UniProt P35548 130-214)
PAX4 [13] = molecular target: T5, PAX4 (Homo sapiens, UniProt O43316 9-242, F177Y)
T5 sequence: T3 sequence with F169Y, Q192R

MSX2 [14] = molecular target: MSX2 (Homo sapiens, UniProt P35548 130-214, F161Y)
VAX1 [15] = molecular target: VAX1 (Homo sapiens, UniProt Q5SQQ9 86-172, T142I)
HOXA4 [16] = molecular target: HOXA4 (Homo sapiens, UniProt Q00056 201-287, W262F)
PRRX1 [17] = molecular target: PRRX1 (Homo sapiens, UniProt P54821 80-166)
VAX1 [18] = molecular target: VAX1 (Homo sapiens, UniProt Q5SQQ9 86-172, K157R)
Sequence of VAX1 (Homo sapiens, UniProt Q5SQQ9 86-172, K157R) (Q5SQQ9 86-172 K157R): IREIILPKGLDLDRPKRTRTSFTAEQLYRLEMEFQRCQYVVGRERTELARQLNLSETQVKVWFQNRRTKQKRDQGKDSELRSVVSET

Sequence of HOXA4 (Homo sapiens, UniProt Q00056 201-287, W262F) (Q00056 201-287 W262F): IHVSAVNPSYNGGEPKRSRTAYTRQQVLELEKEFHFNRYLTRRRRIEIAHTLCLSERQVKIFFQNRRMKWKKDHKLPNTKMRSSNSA
Sequence of HOXA4 (Homo sapiens, UniProt Q00056 201-287) (Q00056 201-287): as the sequence (Q00056 201-287 W262F) above, with F62W counted along it
Sequence of MSX2 (Homo sapiens, UniProt P35548 130-214, R199I) (P35548 130-214 R199I): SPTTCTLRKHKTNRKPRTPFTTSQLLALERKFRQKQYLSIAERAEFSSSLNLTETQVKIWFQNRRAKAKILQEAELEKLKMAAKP
Sequence of HOXA4 (Homo sapiens, UniProt Q00056 201-287, R217L) (Q00056 201-287 R217L): as the sequence (Q00056 201-287 W262F) above, with R17L, F62W counted along it
Sequence of MSX2 (Homo sapiens, UniProt P35548 130-214) (P35548 130-214): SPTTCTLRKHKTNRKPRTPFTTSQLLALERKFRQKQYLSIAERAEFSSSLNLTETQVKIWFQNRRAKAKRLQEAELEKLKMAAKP
Sequence of HOXA4 (Homo sapiens, UniProt Q00056 201-287, W262R) (Q00056 201-287 W262R): as the sequence (Q00056 201-287 W262F) above, with F62R counted along it
Sequence of HOXB4 (Homo sapiens, UniProt P17483 148-234, V174I) (P17483 148-234 V174I): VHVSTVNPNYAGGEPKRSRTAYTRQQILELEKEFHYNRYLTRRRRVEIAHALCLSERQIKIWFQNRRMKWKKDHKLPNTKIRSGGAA
Sequence of HOXA2 (O43364 129-215 R185T): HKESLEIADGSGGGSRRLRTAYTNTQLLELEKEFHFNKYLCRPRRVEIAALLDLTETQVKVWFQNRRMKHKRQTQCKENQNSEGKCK
Sequence of VAX1 (Homo sapiens, UniProt Q5SQQ9 86-172, T142I) (Q5SQQ9 86-172 T142I): as the sequence (Q5SQQ9 86-172 K157R) above, with T57I, R72K counted along it
Sequence of PRRX1 (Homo sapiens, UniProt P54821 80-166, F113S) (P54821 80-166 F113S): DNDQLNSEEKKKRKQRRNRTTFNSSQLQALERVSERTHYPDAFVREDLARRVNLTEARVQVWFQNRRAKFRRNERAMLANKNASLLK
Sequence of HOXB6 (P17509 132-218 K202E): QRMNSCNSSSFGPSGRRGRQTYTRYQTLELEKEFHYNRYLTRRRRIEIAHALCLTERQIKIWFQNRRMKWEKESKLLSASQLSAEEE
Sequence of MSX2 (Homo sapiens, UniProt P35548 130-214, F161Y) (P35548 130-214 F161Y): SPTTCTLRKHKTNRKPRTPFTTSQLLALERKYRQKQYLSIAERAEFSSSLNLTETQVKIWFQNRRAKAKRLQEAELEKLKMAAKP
Sequence of PRRX1 (Homo sapiens, UniProt P54821 80-166) (P54821 80-166): as the sequence (P54821 80-166 F113S) above, with S34F counted along it
Sequence of HOXB4 (Homo sapiens, UniProt P17483 148-234) (P17483 148-234): as the sequence (P17483 148-234 V174I) above, with I27V counted along it

Row | Sequence | binding signal (HOXB4 [1]) | binding signal (VENTX [2]) | binding signal (HOXA4 [3]) | binding signal (PRRX1 [4]) | binding signal (VENTX [5]) | binding signal (HOXB6) | binding signal (HOXA2) | binding signal (HOXA4 [6]) | binding signal (HOXB4 [7]) | binding signal (MSX2 [8]) | binding signal (PAX4 [9]) | binding signal (PAX4 [10]) | binding signal (HOXA4 [11]) | binding signal (MSX2 [12]) | binding signal (PAX4 [13]) | binding signal (MSX2 [14]) | binding signal (VAX1 [15]) | binding signal (HOXA4 [16]) | binding signal (PRRX1 [17]) | binding signal (VAX1 [18])
1 | TAATTAAA | 13.3 upbm affinity estimate (log intensity, higher = more binding, comparable within an allelic series) | 12.1 upbm affinity estimate (log intensity, higher = more binding, comparable within an allelic series) | 10.8 upbm affinity estimate (log intensity, higher = more binding, comparable within an allelic series) | 11.9 upbm affinity estimate (log intensity, higher = more binding, comparable within an allelic series) | 11.9 upbm affinity estimate (log intensity, higher = more binding, comparable within an allelic series) | 10.1 upbm affinity estimate (log intensity, higher = more binding, comparable within an allelic series) | 13.5 upbm affinity estimate (log intensity, higher = more binding, comparable within an allelic series) | 12.8 upbm affinity estimate (log intensity, higher = more binding, comparable within an allelic series) | 14.1 upbm affinity estimate (log intensity, higher = more binding, comparable within an allelic series) | 12.9 upbm affinity estimate (log intensity, higher = more binding, comparable within an allelic series) | 12.4 upbm affinity estimate (log intensity, higher = more binding, comparable within an allelic series) | 11 upbm affinity estimate (log intensity, higher = more binding, comparable within an allelic series) | 14.1 upbm affinity estimate (log intensity, higher = more binding, comparable within an allelic series) | 13.9 upbm affinity estimate (log intensity, higher = more binding, comparable within an allelic series) | 11.3 upbm affinity estimate (log intensity, higher = more binding, comparable within an allelic series) | 13.5 upbm affinity estimate (log intensity, higher = more binding, comparable within an allelic series) | 13.4 upbm affinity estimate (log intensity, higher = more binding, comparable within an allelic series) | 12.3 upbm affinity estimate (log intensity, higher = more binding, comparable within an allelic series) | 13.6 upbm affinity estimate (log intensity, higher = more binding, comparable within an allelic series) | 13.4 upbm affinity estimate (log intensity, higher = more binding, comparable within an allelic series)
2 | AATTAATT | 13.4 upbm affinity estimate (log intensity, higher = more binding, comparable within an allelic series) | 12.1 upbm affinity estimate (log intensity, higher = more binding, comparable within an allelic series) | 10.8 upbm affinity estimate (log intensity, higher = more binding, comparable within an allelic series) | 11.8 upbm affinity estimate (log intensity, higher = more binding, comparable within an allelic series) | 11.8 upbm affinity estimate (log intensity, higher = more binding, comparable within an allelic series) | 10.2 upbm affinity estimate (log intensity, higher = more binding, comparable within an allelic series) | 13.4 upbm affinity estimate (log intensity, higher = more binding, comparable within an allelic series) | 12.8 upbm affinity estimate (log intensity, higher = more binding, comparable within an allelic series) | 14.1 upbm affinity estimate (log intensity, higher = more binding, comparable within an allelic series) | 13.3 upbm affinity estimate (log intensity, higher = more binding, comparable within an allelic series) | 12.8 upbm affinity estimate (log intensity, higher = more binding, comparable within an allelic series) | 10.9 upbm affinity estimate (log intensity, higher = more binding, comparable within an allelic series) | 14 upbm affinity estimate (log intensity, higher = more binding, comparable within an allelic series) | 14.1 upbm affinity estimate (log intensity, higher = more binding, comparable within an allelic series) | 11.6 upbm affinity estimate (log intensity, higher = more binding, comparable within an allelic series) | 13.8 upbm affinity estimate (log intensity, higher = more binding, comparable within an allelic series) | 13.2 upbm affinity estimate (log intensity, higher = more binding, comparable within an allelic series) | 12.2 upbm affinity estimate (log intensity, higher = more binding, comparable within an allelic series) | 13.6 upbm affinity estimate (log intensity, higher = more binding, comparable within an allelic series) | 13.1 upbm affinity estimate (log intensity, higher = more binding, comparable within an allelic series)

Source: publication PMC11006913
